Cardiac RTF inh: cardiac RTF calcium desensitization | P19429+P45379 | IANBD-labeled cardiac RTF, Ca2+ fluorescence | inhibition, % at 7.15 µM | hit rate 0.12% among 340,000 | AID 493244;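 active means inhibition above the mean inhibition of all tested compounds plus 3 SD, cut at about 17% in these data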;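 further: assay run at fixed EC70 calcium of 1.6 mM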
cardiac RTF act: cardiac RTF calcium sensitization; IANBD-labeled TnC RTF fluorescence at EC20 calcium; 0% EC20 calcium, 100% full calcium; P19429+P45379; activation, % at 7.2 µM; hit rate 0.24% among 340,000;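 active means activation above the mean over all tested compounds plus 3 SD, cut at about 30% in these data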;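 further: rise in fluorescence read as greater calcium sensitivity of cardiac thin filaments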
IDE inh: inhibitors of human insulin-degrading enzyme in cells | P14735 | HEK cells, FAbetaB cleavage, fluorescence polarization | inhibition, % at 5.59 µM | hit rate 0.41% among 320,000 | AID 434962;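 active means percent inhibition above the average of all tested compounds plus 3 SD, set per screening campaign, cut at about 16% in these data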;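 further: IDE supplied by intact live HEK cells; FP after avidin binding of uncleaved biotin substrate so inhibition keeps polarization high; 0% = DMSO wells and 100% = 60 µM reference IDE inhibitor Ii1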
CRFR2-BP ag: agonists of human CRF-binding protein/CRF-R2 receptor complex. HEK293 CRF-R2/CRF-BP, calcium dye fluorescence (FLIPR); percent of saturating CRF peptide response. activation, % at 13.2 µM. hit rate 0.46% among 350,000. AID 588473;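 active means activation of at least 50%, plus an integration ratio under a set limit after plate pattern correction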;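 further: plate controls were neutral control wells without compound for no effect and CRF at EC100 for full effect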
IDE act: IDE (human) activation, cell-based; P14735; HEK cells, FAbeta-B cleavage, fluorescence polarization; 0% vehicle, 100% cell-free pure enzyme wells; activation, % at 5.96 µM; hit rate 0.073% among 340,000; AID 493087;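 active means activation above the mean of all tested compounds plus 3 SD, set per screening campaign, cut at about 17% in these data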
CRFBP-R2 block: CRF-BP/CRF-R2 complex antagonism; HEK293 CRF-R2/CRF-BP, CRF-induced calcium fluorescence; inhibition, % at 11.8 µM; hit rate 0.59% among 350,000;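 active means inhibition of the ligand-induced calcium signal above about 50% at the single tested concentration, limit read from the data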
IDE inh confirm: confirmation of human insulin-degrading enzyme inhibitors in cells; shares compounds with IDE inh; HEK cells, FAbetaB cleavage, fluorescence polarization; inhibition, % at 5.59 µM; hit rate 51% among 1,200; AID 435028;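 active means mean inhibition across triplicate wells above the cutoff set by the earlier primary insulin-degrading enzyme screen, cut at about 16% in these data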;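 further: 0% = DMSO wells and 100% = 60 µM reference IDE inhibitor Ii1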
HEK cytotox: counter-screen for IDE inhibitors: cytotoxicity in HEK cells | hit rate 28% among 1,200 | HEK293 cytotoxicity, ATP luminescence | shares compounds with IDE inh | inhibition, % at 5.59 µM; in the data active means inhibition above about 22%;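 further: 0% = vehicle wells and 100% = reference cytotoxic drug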
Numbers without * were called inactive; i = inactive; . = not tested or not shown. In the library only some 1.5% were active in any assay of this set; here they are far more common.

SMILES	Cardiac RTF inh	cardiac RTF act	IDE inh	CRFR2-BP ag	IDE act	CRFBP-R2 block	IDE inh confirm	HEK cytotox
N#C/C(=C\c1ccc(Sc2ccccc2)o1)c1nc2ccccc2[nH]1	-10.8	25.0	20.9*	28.2	-21.8	-80.8	13.6	20.5
C/C(=C\c1ccccc1)CN1CCC(C(=O)N2CCC(C)CC2)CC1	-3.5	3.0	2.0	-0.2	-2.8	0.1	.	.
COc1cccc(C(=O)Nc2cccc(-c3nnc(-c4ccccc4)o3)c2)c1	2.7	2.6	16.9*	0.6	-11.8	-10.1	1.5	20.9
Cc1nn(Cc2c(F)c(F)c(F)c(F)c2F)c(C)c1NC(=O)c1ccc(COc2ccc(Cl)cc2Cl)o1	-4.9	-0.4	18.5*	1.9	-9.6	17.4	6.9	34.0*
N#C/C(=C\c1ccc(-c2ccccc2C(=O)O)o1)c1nc2ccccc2[nH]1	-21.4	16.6	31.5*	32.2	-38.3	-16.2	53.4*	3.5
COc1ccc(S(=O)(=O)Nc2ccc(C(N)=O)cc2)cc1C(=O)N1CCCCCC1	-22.0	-1.1	-2.2	1.0	-4.7	-1.2	.	.
Cc1ccccc1N1C(=O)c2cccc3c(N(C)CCO)ccc(c23)C1=O	-152.6	178.7*	46.8*	158.9*	-48.7	-152.5	68.4*	11.5
O=S(=O)(NCc1cccnc1)c1ccc2ccccc2c1	-30.0	-4.9	-0.5	0.0	-0.4	4.5	.	.
CCC[N+](CC#CCO)(CC#Cc1ccccc1)CCC	-10.7	6.0	-1.8	0.7	-2.5	8.2	.	.
CSc1ccc(CN2CCC(N3CCC(C(=O)NC4CC4)CC3)CC2)cc1	.	.	.	4.7	.	7.0	.	.
Cc1ccc2nc3c(cc(S(=O)(=O)c4ccccc4)c(=N)n3Cc3ccco3)c(=O)n2c1	-7.4	2.0	1.8	30.7	0.8	-18.1	.	.
O=C1NCCN(CC2CCN(CCc3ccc(Cl)c(Cl)c3)CC2)C1=O	-2.8	-5.5	.	-0.3	1.4	4.4	.	.
CC(C)(C)C(=O)Nc1cc2c3c(c1)CCC(=O)N3CCC2	3.4	-5.3	-2.9	-0.9	3.5	17.4	.	.
COc1cc(/C=C/C(=O)Nc2cc(C(F)(F)F)ccc2Cl)cc(OC)c1OC	-13.9	-11.8	17.4*	0.0	-4.5	6.2	3.6	16.0
O=C(Nc1ccc2ccccc2c1)c1ccc2[nH]c(=O)c(=O)[nH]c2c1	-0.6	-2.9	20.2*	10.2	-18.9	-25.8	12.6	9.6
Clc1ccc(C[n+]2csc3ccccc32)cc1	-0.1	0.1	19.6*	0.9	-24.4	-36.0	9.9	12.4
O=C(NC1CCCCC1)C1CCN(C(=O)c2ccc(-c3ccccc3)cc2)CC1	-6.7	1.6	18.0*	-1.4	-2.9	1.5	5.8	12.0
C=CCN1C(=O)c2ccccc2Sc2ccc(C(=O)NCCC)cc21	-6.4	-0.9	0.1	-2.8	-2.2	13.1	.	.
COc1cccc(OC)c1CNC(=O)C1CCC(=O)N(CC2CCCCC2)C1 (centres undefined)	-4.6	-7.4	0.1	-0.1	0.6	-12.8	.	.
CCCOc1ccc(-c2nn(-c3ccccc3)cc2/C=C2\SC(=S)N(C3CCS(=O)(=O)C3)C2=O)cc1 (centres undefined)	-3.1	-8.2	-1.8	48.3	2.7	-55.0	.	.
C1=C(CCNc2ncnc3c2[nH]c2ccccc23)CCCC1	-20.6	-5.6	34.8*	34.1	-35.2	-123.6	13.3	87.5*
N#CCN=C(c1ccccc1)c1ccccc1	-11.5	-3.4	3.4	-0.6	5.4	1.1	.	.
CCc1ccc(C2C(C(=O)O)c3ccccc3C(=O)N2C)cc1 (centres undefined)	-12.2	1.0	-5.0	-0.9	5.7	11.4	.	.
Cc1c(N=C2N=C(NC(=O)NC(C)(C)C)c3ccccc32)c(=O)n(-c2ccccc2)n1C	1.6	-2.6	-0.7	-2.0	8.2	22.7	.	.
CCc1cccc(NC(=O)C2CCCN(S(=O)(=O)c3cccnc3)C2)c1 (centres undefined)	7.2	-7.0	-0.7	1.0	0.9	4.8	.	.
SMILES	Cardiac RTF inh	cardiac RTF act	IDE inh	CRFR2-BP ag	IDE act	CRFBP-R2 block	IDE inh confirm	HEK cytotox
COc1ccc(-c2nnc(SCC(=O)Nc3c(Cl)cc(Cl)cc3C(=O)O)o2)cc1	-1.1	-6.8	6.2	-0.8	3.0	8.8	.	.
CCC(=O)C1CCCN(C(=O)c2cccc(OC3CCN(S(C)(=O)=O)CC3)c2)C1 (centres undefined)	-2.8	-3.0	-2.8	1.2	2.5	-5.5	.	.
CCN1C(=O)/C(=C\c2ccncc2)SC1=S	3.1	-7.7	-4.1	-1.5	1.4	5.5	.	.
CC1CCN(c2c(NCc3ccc(C(=O)N4c5ccccc5CC4C)cc3)c(=O)c2=O)CC1 (centres undefined)	-11.0	3.1	37.6*	-1.9	-45.9	19.6	32.5*	16.1
O=C(O)c1cccc(-n2sc3ccccc3c2=O)c1	-10.6	0.4	92.6*	-1.9	-23.1	4.3	97.0*	8.3
O=C(C1CC(=O)N(c2ccc(F)c(Cl)c2)C1)N1CCOCC1 (centres undefined)	.	.	.	-0.3	.	8.2	.	.
COc1cccc(NC(=O)N2CCN(c3nc(-c4cccc(OC)c4)cs3)CC2)c1	-13.1	1.7	19.0*	-1.6	-28.2	-11.1	10.5	29.7*
CCOc1ccc(Cl)cc1/C=N/NC(=O)CNC(=O)c1ccccc1	11.2	-1.7	26.2*	-0.7	-6.3	-12.5	5.7	15.0
NC(=S)N/N=C\c1ccccc1OCc1ccccc1	0.1	1.1	-2.6	-2.6	-2.9	37.0	.	.
CN(CC(=O)Nc1c(Cl)cccc1Cl)C(=O)C1=COCCO1	0.2	-4.7	1.2	3.8	2.6	-17.2	.	.
CC[C@@H]1C/C=C\Cc2ccccc2[C@@H](C(=O)C[C@@H](O)CC(C)=O)OC1=O	-6.5	-2.5	0.6	1.6	8.0	3.0	.	.
COc1cccc(C2C=C(c3ccc(Br)s3)Nc3ncnn32)c1OC (centres undefined)	-38.6	37.1*	32.0*	106.1*	-50.1	-89.1	5.6	21.2
CCOC(=O)C1=C(CSc2nc(CC)c(C)cc2C#N)OC(N)=C(C#N)C1c1ccc(OC)cc1 (centres undefined)	-12.7	11.0	21.6*	15.9	-2.7	-26.9	3.1	11.7
O=C(O)c1ccc(-c2ccc(/C=N/Nc3ccc([N+](=O)[O-])cc3)o2)cc1	-56.8	15.1	21.5*	155.0*	-32.8	-121.4	41.0*	7.7
Cc1csc2nc(CN3CCN(CC(=O)N(C)C)CC3)cc(=O)n12	-5.0	0.2	-2.8	-1.0	-3.0	-3.2	.	.
COc1cc(/C=C2/SC(=S)N(CC3CCCO3)C2=O)ccc1O (centres undefined)	-16.9	-7.1	107.6*	151.4*	-94.7	-216.8	175.1*	13.4
CN(C)S(=O)(=O)c1ccc(NC(=O)CSc2ncnc3ccccc23)cc1	-5.6	-1.2	19.3*	-4.5	-7.6	-53.2	1.4	11.0
C=CCN(C(=O)COC(=O)c1cc[n+]([O-])cc1)c1nc(-c2ccccc2)cs1	6.2	-3.2	35.3*	1.0	-25.9	0.8	34.3*	2.6
